Source: PubChem BioAssay
Records with an inconclusive call do not appear. Active and inactive are the calls of the source. Unless noted, no cut-off is given here; in the data, nearly all actives have AC50 up to about 26 µM.

How the values were obtained:
[1] = growth inhibition of DIPG glioma cells, dose response, cell-based, SU-DIPG-XVII, MIPE5.0, CellTiter-Glo, qHTS (AID 1347060); settings: SU-DIPG-XVII viability, CellTiter-Glo ATP luminescence;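 for AC50: cells exposed to compound for 48 hours before viability readout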
[2] = growth inhibition of DIPG glioma cells, dose response, cell-based, SU-DIPG-XIII, MIPE4.0, CellTiter-Glo, qHTS (AID 1347061; cut-off not given, nearly all actives have AC50 up to about 37 µM;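 note: cells exposed to compound for 48 hours before readout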); settings: SU-DIPG-XIII viability, CellTiter-Glo ATP luminescence
[3] = growth inhibition of DIPG glioma cells, dose response, cell-based, SU-DIPG-IV, MIPE4.0, CellTiter-Glo, qHTS (AID 1347063; cut-off not given, nearly all actives have AC50 up to about 30 µM;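 note: compound exposure lasted 48 hours before the viability readout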); settings: SU-DIPG-IV viability, CellTiter-Glo ATP luminescence
[4] = viability loss in pontine glioma line – cell-based, SU-DIPG-XXV, MIPE5.0, CellTiter-Glo, qHTS, dose response (AID 1347065); settings: CellTiter-Glo ATP luminescence;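 note: cells exposed to compound for 48 hours before ATP readout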
[5] = SU-DIPG-VI glioma cell viability, MIPE4.0 library, CellTiter-Glo luminescence, qHTS (AID 1347066; cut-off not given, nearly all actives have AC50 up to about 30 µM;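 note: cells exposed to compound for 48 hours before readout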); settings: CellTiter-Glo ATP luminescence
[6] = JHH-DIPG-1 glioma cell viability, MIPE5.0 library, CellTiter-Glo luminescence, qHTS (AID 1347067); settings: JHH-DIPG-1 glioma viability, CellTiter-Glo ATP luminescence;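 note: cells exposed to compound for 48 hours before readout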
[7] = sensitizers of A549 cells to miR-34 induction, primary screen, imaging, A549 dox-inducible miR-34, nuclei and caspase counts (AID 1347080;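 active = compounds whose cell count with miR-34 switched on is under 0.7 times the count with it off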); settings: A549 miR-34 inducible, Hoechst nuclei count, 48 h
[8] = survival rescue of mitochondrial mutant cells in low glucose, primary screen, MELAS cybrids, Rieske KO mouse fibroblasts, CellTiter-Glo (AID 1508586;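 active = mean z-score across replicates of 1.96 or higher in either the MELAS or the Rieske mutant cell line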;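 note: z relative to plate mean and SD of compound and empty wells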)
[9] = ovarian cancer cell viability with rucaparib, profiling panel, oncology-focused library, rucaparib conditional (AID 1508598;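 active = normalized viability below 100% at a tested concentration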); settings: patient-derived ovarian cancer cells, CellTiter-Glo viability, 144 h, stronger effect = lower value
[10] = SU-DIPG-XXV glioma cell viability, MIPE5.0 library, qHTS (AID 1347068; cut-off not given, nearly all actives have IC50 up to about 30 µM;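 for IC50: cells exposed to compound for 48 hours before viability readout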)
[11] = modifiers of HSF1 nuclear foci, imaging, Selleck Cancer Library (AID 1347162; in the data active = plate-normalised HSF1 focus index below about 0.46); settings: human cells, at 10 µM; SSMD: measured here: HSF1 foci SSMD mean; cell count: measured here: cell number; plate-normalised HSF1 focus index: stronger effect = lower value
[12] = growth inhibition of DIPG glioma cells, dose response, cell-based, SU-DIPG-XIII, MIPE5.0, CellTiter-Glo, qHTS (AID 1347064; cut-off not given, nearly all actives have AC50 up to about 23 µM;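 for AC50: cells exposed to compound for 48 hours before the viability read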); settings: SU-DIPG-XIII viability, CellTiter-Glo ATP luminescence
[13] = stronger effect = lower value, cell number ratio, induced over uninduced
[14] = measured here: relative caspase fold change +Dox/-Dox
[15] = measured here: total cells with miR-34 induction, stronger effect = lower value
[16] = measured here: total cells without miR-34 induction
[17] = MELAS cybrid survival, CellTiter-Glo 48 h, stronger effect = higher value
[18] = Rieske KO mouse fibroblast survival, CellTiter-Glo 72 h

## Nc1cccc2c1C(=O)N(C1CCC(=O)NC1=O)C2=O (centres undefined)
[1]
  outcome: inactive
[2]
  outcome: inactive
[3]
  outcome: inactive
[4]
  AC50: 0.00118 µM (active)
[5]
  outcome: inactive
[6]
  outcome: inactive
[7]; [13]
  fold change: 0.865 (inactive)
[7]; [14]
  fold change: 0.842
[7]; [15]
  cell count: 8200
[7]; [16]
  cell count: 9490
[8]; [17]
  z-score: 0.05 (inactive)
[8]; [18]
  z-score: 0.628
[9]; at 0.000305 µM, OCI-C5x cells, with rucaparib 10 µM, 100% = cells with rucaparib alone
  viability: 110% (inactive)
[9]; at 0.000305 µM, OCI-C5x cells, without rucaparib
  viability: 124% (inactive)
[9]; at 0.000305 µM, OCI-P5x cells, with rucaparib 20 µM, 100% = cells with rucaparib alone
  viability: 110% (inactive)
[9]; at 0.000305 µM, OCI-P5x cells, without rucaparib
  viability: 127% (inactive)
[9]; at 0.00122 µM, OCI-C5x cells, with rucaparib 10 µM, 100% = cells with rucaparib alone
  viability: 109% (inactive)
[9]; at 0.00122 µM, OCI-C5x cells, without rucaparib
  viability: 124% (inactive)
[9]; at 0.00122 µM, OCI-P5x cells, with rucaparib 20 µM, 100% = cells with rucaparib alone
  viability: 107% (inactive)
[9]; at 0.00122 µM, OCI-P5x cells, without rucaparib
  viability: 125% (inactive)
[9]; at 0.00488 µM, OCI-C5x cells, with rucaparib 10 µM, 100% = cells with rucaparib alone
  viability: 112% (inactive)
[9]; at 0.00488 µM, OCI-C5x cells, without rucaparib
  viability: 121% (inactive)
[9]; at 0.00488 µM, OCI-P5x cells, with rucaparib 20 µM, 100% = cells with rucaparib alone
  viability: 102% (inactive)
[9]; at 0.00488 µM, OCI-P5x cells, without rucaparib
  viability: 118% (inactive)
[9]; at 0.0195 µM, OCI-C5x cells, with rucaparib 10 µM, 100% = cells with rucaparib alone
  viability: 115% (inactive)
[9]; at 0.0195 µM, OCI-C5x cells, without rucaparib
  viability: 125% (inactive)
[9]; at 0.0195 µM, OCI-P5x cells, with rucaparib 20 µM, 100% = cells with rucaparib alone
  viability: 105% (inactive)
[9]; at 0.0195 µM, OCI-P5x cells, without rucaparib
  viability: 114% (inactive)
[9]; at 0.0781 µM, OCI-C5x cells, with rucaparib 10 µM, 100% = cells with rucaparib alone
  viability: 117% (inactive)
[9]; at 0.0781 µM, OCI-C5x cells, without rucaparib
  viability: 112% (inactive)
[9]; at 0.0781 µM, OCI-P5x cells, with rucaparib 20 µM, 100% = cells with rucaparib alone
  viability: 104% (inactive)
[9]; at 0.0781 µM, OCI-P5x cells, without rucaparib
  viability: 118% (inactive)
[9]; at 0.313 µM, OCI-C5x cells, with rucaparib 10 µM, 100% = cells with rucaparib alone
  viability: 110% (inactive)
[9]; at 0.313 µM, OCI-C5x cells, without rucaparib
  viability: 116% (inactive)
[9]; at 0.313 µM, OCI-P5x cells, with rucaparib 20 µM, 100% = cells with rucaparib alone
  viability: 99.9% (active)
[9]; at 0.313 µM, OCI-P5x cells, without rucaparib
  viability: 107% (inactive)
[9]; at 1.25 µM, OCI-C5x cells, with rucaparib 10 µM, 100% = cells with rucaparib alone
  viability: 118% (inactive)
[9]; at 1.25 µM, OCI-C5x cells, without rucaparib
  viability: 117% (inactive)
[9]; at 1.25 µM, OCI-P5x cells, with rucaparib 20 µM, 100% = cells with rucaparib alone
  viability: 88.7% (active)
[9]; at 1.25 µM, OCI-P5x cells, without rucaparib
  viability: 97.8% (active)
[9]; at 5 µM, OCI-C5x cells, with rucaparib 10 µM, 100% = cells with rucaparib alone
  viability: 105% (inactive)
[9]; at 5 µM, OCI-C5x cells, without rucaparib
  viability: 110% (inactive)
[9]; at 5 µM, OCI-P5x cells, with rucaparib 20 µM, 100% = cells with rucaparib alone
  viability: 84.6% (active)
[9]; at 5 µM, OCI-P5x cells, without rucaparib
  viability: 97.3% (active)

## N#CC(c1ccnc(NCCc2cccnc2)n1)c1nc2ccccc2s1 (centres undefined)
[1]
  AC50: 11.8 µM (active)
[2]
  outcome: inactive
[3]
  AC50: 13.2 µM (active)
[4]
  AC50: 11.8 µM (active)
[6]
  AC50: 18.6 µM (active)
[10]
  outcome: inactive

## CCc1cc(-c2n[nH]c(C)c2-c2ccc3c(c2)OCCO3)c(O)cc1O
[1]
  AC50: 18.6 µM (active)
[2]
  AC50: 7.43 µM (active)
[3]
  AC50: 2.64 µM (active)
[4]
  AC50: 16.6 µM (active)
[6]
  AC50: 20.9 µM (active)
[10]
  IC50: 20.9 µM (active)
[11]
  SSMD: 1.15
  cell count: 5920
  plate-normalised HSF1 focus index: 1.07 (inactive)

## N#CC1(c2ccc(NC(=O)c3cccnc3NCc3ccncc3)cc2)CCCC1
[1]
  outcome: inactive
[2]
  outcome: inactive
[12]
  outcome: inactive
[4]
  outcome: inactive
[5]
  outcome: inactive
[6]
  outcome: inactive
[10]
  outcome: inactive
[7]; [13]
  fold change: 0.862 (inactive)
[7]; [14]
  fold change: 1.08
[7]; [15]
  cell count: 6630
[7]; [16]
  cell count: 7700
[8]; [17]
  z-score: -0.704 (inactive)
[8]; [18]
  z-score: 0.694

## Cc1nc(C(=O)NCC(=O)O)c(O)c2ccc(Oc3ccccc3)cc12
[1]
  outcome: inactive
[2]
  outcome: inactive
[12]
  outcome: inactive
[4]
  outcome: inactive
[5]
  outcome: inactive
[6]
  outcome: inactive
[10]
  outcome: inactive
[7]; [13]
  fold change: 0.947 (inactive)
[7]; [14]
  fold change: 0.804
[7]; [15]
  cell count: 6810
[7]; [16]
  cell count: 7190
[8]; [17]
  z-score: -0.0779 (inactive)
[8]; [18]
  z-score: 0.278

## Cn1c(Nc2ccc(C(F)(F)F)cc2)nc2cc(Oc3ccnc(-c4ncc(C(F)(F)F)[nH]4)c3)ccc21
[1]
  AC50: 5.25 µM (active)
[2]
  AC50: 16.6 µM (active)
[3]
  AC50: 0.132 µM (active)
[4]
  AC50: 0.372 µM (active)
[5]
  AC50: 3.32 µM (active)
[6]
  AC50: 2.63 µM (active)
[7]; [13]
  fold change: 0.96 (inactive)
[7]; [14]
  fold change: 0.95
[7]; [15]
  cell count: 2230
[7]; [16]
  cell count: 2330
[8]; [17]
  z-score: 0.723 (inactive)
[8]; [18]
  z-score: 0.357

## Cc1ccc(S(=O)(=O)Nc2cc(Cl)ccc2C(=O)Nc2nc(-c3ccccc3)cs2)cc1
[1]
  AC50: 7.42 µM (active)
[2]
  AC50: 10.5 µM (active)
[3]
  AC50: 16.6 µM (active)
[4]
  AC50: 8.33 µM (active)
[5]
  AC50: 5.26 µM (active)
[6]
  AC50: 1.05 µM (active)

## CCC(=O)NC[C@H](Cc1ccc(OCCc2nc(-c3ccccc3)oc2C)cc1)N/C(C)=C\C(=O)c1ccc(C(F)(F)F)cc1
[1]
  AC50: 16.6 µM (active)
[2]
  outcome: inactive
[3]
  AC50: 8.33 µM (active)
[4]
  AC50: 13.2 µM (active)
[5]
  outcome: inactive
[10]
  outcome: inactive

## COc1cc2ncnc(Nc3cccc(Br)c3)c2cc1OC
[1]
  AC50: 2.09 µM (active)
[2]
  outcome: inactive
[12]
  AC50: 14.8 µM (active)
[4]
  AC50: 16.6 µM (active)
[6]
  AC50: 20.9 µM (active)
[11]
  SSMD: 2.47
  cell count: 7590
  plate-normalised HSF1 focus index: 1.15 (inactive)

## CCC(=O)N1CCN(c2ccc(-n3c(=O)ccc4cnc5ccc(-c6cnc7ccccc7c6)cc5c43)cc2C(F)(F)F)CC1
[1]
  AC50: 0.0456 µM (active)
[2]
  AC50: 1.32 µM (active)
[3]
  AC50: 0.0662 µM (active)
[12]
  AC50: 0.162 µM (active)
[4]
  AC50: 0.0811 µM (active)
[11]
  SSMD: 1.96
  cell count: 7220
  plate-normalised HSF1 focus index: 1.1 (inactive)

## CC1(C)CCC(CN2CCN(c3ccc(C(=O)NS(=O)(=O)c4ccc(NCC5CCOCC5)c([N+](=O)[O-])c4)c(Oc4cnc5[nH]ccc5c4)c3)CC2)=C(c2ccc(Cl)cc2)C1
[1]
  AC50: 18.6 µM (active)
[2]
  outcome: inactive
[3]
  AC50: 10.5 µM (active)
[4]
  AC50: 0.417 µM (active)
[5]
  AC50: 7.43 µM (active)
[6]
  AC50: 13.2 µM (active)
[10]
  outcome: inactive
[7]; [13]
  fold change: 1.1 (inactive)
[7]; [14]
  fold change: 0.349
[7]; [15]
  cell count: 5370
[7]; [16]
  cell count: 4860
[8]; [17]
  z-score: -0.355 (inactive)
[8]; [18]
  z-score: 0.0474

## Clc1ccc(C2(c3ccc(-c4cn[nH]c4)cc3)CCNCC2)cc1
[1]
  AC50: 18.6 µM (active)
[2]
  outcome: inactive
[12]
  AC50: 14.8 µM (active)
[4]
  AC50: 10.5 µM (active)
[5]
  outcome: inactive
[7]; [13]
  fold change: 0.914 (inactive)
[7]; [14]
  fold change: 1.06
[7]; [15]
  cell count: 2520
[7]; [16]
  cell count: 2760
[8]; [17]
  z-score: 5.75 (active)
[8]; [18]
  z-score: -3.02
